SMILES strings stand for the structures. Results filed as inconclusive are left out. A number with no mark means an inactive call. Activity calls are given as the source filed them. Calls come from the whole dose curve; as a rule, active = well fitted curve in the direction sought with a large enough effect; inconclusive = small, poorly fitted or top-dose-only effect, or another doubt; inactive = no such curve, though single readings can be large; an effect the other way counts as inactive or inconclusive.

For eight compounds, outcome, max response and Potency results are on record in PubChem BioAssay (NCATS).

Assay [1] relates to HaCat. As to the kind of experiment: Cytotoxic Profiling of Annotated Libraries Using Quantitative High-Throughput Screening (AID 1296008). Note: nearly all actives have a fitted effect of over 60% in size. The following applies: Five cell lines viability, CellTiter-Glo ATP luminescence, 48-72 h; max response: stronger effect = lower value. The method in brief:
(§1)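 Compounds were pin-transferred onto cells and incubated 48 or 72 hr at 37 degree Celsius, 95% humidity. CellTiter-Glo was added, plates sat 10 min at room temperature, then ATP-coupled luminescence was imaged as the viability read-out.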
(Cellular ATP, detected with luciferase, serves as a proxy for viable cell number.)

In assay [2] the test system is NIH3T3. Described as above. The following applies: Five cell lines viability, CellTiter-Glo ATP luminescence, 48-72 h; max response: stronger effect = lower value. The method in brief:
as §1

Assay [3] concerns HACAT. As to the kind of experiment: qHTS assay to identify novel small-molecules to repurpose for Merkel cell carcinoma treatment (AID 1296009). Note: nearly all actives have a fitted effect of over 60% in size. Note: potency is the fitted concentration of half-maximal effect. As to conditions: MCC and control cell lines, CellTiter-Glo viability, 72 h; at 44.8 µM (top of the series) unless noted. An outline of the steps:
(§2)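 qHTS format: cells treated with library compounds in DMSO across 8 (NPC) or 11 (MIPE) concentrations. Readout after 72 hr at 37 degree celsius was CellTiter-Glo luminescence.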
A general note: Quantitative high-throughput screening tests each substance at several concentrations.

In a further assay the test system is MCC-13. The assay is described as above. As to conditions: MCC and control cell lines, CellTiter-Glo viability, 72 h; series mostly up to 46 µM. An outline of the steps: as §2
In the next assay the test system is MCC-26. The assay is described as above. The following applies: MCC and control cell lines, CellTiter-Glo viability, 72 h; series mostly up to 46 µM. The method in brief: as §2
For another assay, the system named is MKL-1. The description is as above. As to conditions: MCC and control cell lines, CellTiter-Glo viability, 72 h; series mostly up to 46 µM. The method in brief:
as §2

The next assay deals with WaGa. The assay is described as above. As to conditions: MCC and control cell lines, CellTiter-Glo viability, 72 h; series mostly up to 46 µM. An outline of the steps: as §2
In a further assay the test system is C33A. Briefly: Primary qHTS to identify gynecologic anti-cancer compounds using libraries of approved drugs and bioactive compounds (AID 1345084). Note: nearly all actives have a fitted effect of over 55% in size. The following applies: Gynecologic cancer cell panel viability, ATPlite luminescence, 48 h; series mostly up to 57.5 µM. An outline of the steps:
(§3)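 Cytotoxicity screen measuring ATP content by luciferase luminescence. Each compound is applied at five concentrations for 48 h at 37 C with 5% CO2.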

In the next assay the test system is CAOV3. Described as above. As to conditions: Gynecologic cancer cell panel viability, ATPlite luminescence, 48 h; series mostly up to 57.5 µM. The method in brief: as §3
For a further assay, the system named is CASKI. Described as above. The following applies: Gynecologic cancer cell panel viability, ATPlite luminescence, 48 h; series mostly up to 57.5 µM. An outline of the steps:
as §3

The subject of another assay is Es-2. The assay is described as above. The following applies: Gynecologic cancer cell panel viability, ATPlite luminescence, 48 h; series mostly up to 57.5 µM. The method in brief:
as §3

In assay [4] the test system is Hek293T. The assay is described as above. As to conditions: Gynecologic cancer cell panel viability, ATPlite luminescence, 48 h, control line for the selectivity index; series mostly up to 57.5 µM. An outline of the steps:
as §3

Another assay deals with JEG-3. The description is as above. As to conditions: Gynecologic cancer cell panel viability, ATPlite luminescence, 48 h; series mostly up to 57.5 µM. An outline of the steps: as §3
A further assay relates to OV90. The description is as above. The following applies: Gynecologic cancer cell panel viability, ATPlite luminescence, 48 h; series mostly up to 57.5 µM. An outline of the steps:
as §3

The test system of a further assay is UISO. Briefly: qHTS assay to identify novel small-molecules to repurpose for Merkel cell carcinoma treatment (AID 1296009). Note: nearly all actives have a fitted effect of over 60% in size. Note: potency is the fitted concentration of half-maximal effect. The following applies: MCC and control cell lines, CellTiter-Glo viability, 72 h; series mostly up to 46 µM. An outline of the steps: as §2
For another assay, the system named is HeLa. As to the kind of experiment: Primary qHTS to identify gynecologic anti-cancer compounds using libraries of approved drugs and bioactive compounds (AID 1345084). Note: nearly all actives have a fitted effect of over 55% in size. The following applies: Gynecologic cancer cell panel viability, ATPlite luminescence, 48 h; series mostly up to 57.5 µM. An outline of the steps: as §3
Assay [5] concerns HEK293T. Briefly: qHTS assay to identify novel small-molecules to repurpose for Merkel cell carcinoma treatment (AID 1296009). Note: nearly all actives have a fitted effect of over 60% in size. Note: potency is the fitted concentration of half-maximal effect. The following applies: MCC and control cell lines, CellTiter-Glo viability, 72 h; at 44.8 µM (top of the series) unless noted. An outline of the steps:
as §2

In the next assay the test system is MKL-2. The assay is described as above. As to conditions: MCC and control cell lines, CellTiter-Glo viability, 72 h; series mostly up to 46 µM. The method in brief: as §2
The subject of assay [6] is NIH3T3. The description is as above. As to conditions: MCC and control cell lines, CellTiter-Glo viability, 72 h; at 44.8 µM (top of the series) unless noted. An outline of the steps: as §2
% is set by controls: 0 for no effect and ±100 for the full control effect.

For the compound `O=C1Cc2cc(Cl)ccc2N1`, the outcome in the assay on HaCat [1] and in the assay with HACAT [3] was inactive. In the assay with NIH3T3 [2], the max response was 3.19%. Also, the Potency entry with MCC-13, in the assay on MCC-26, with MKL-1, with WaGa, with C33A and in the assay with CAOV3 was “inactive” throughout. In addition, the Potency entry in the assay with CASKI, in the assay on Es-2, with Hek293T [4], in the assay with JEG-3 and with OV90 was “inactive” throughout.
With `CC(C)(C)CC(=O)OCC(=O)[C@@]1(O)CC[C@H]2[C@@H]3CCC4=CC(=O)C=C[C@]4(C)[C@H]3[C@@H](O)C[C@@]21C`, the compound was called inactive in the assay with HaCat [1] and with HACAT [3]. For the same compound, the max response in the assay with NIH3T3 [2] was -9.28%. Further, the Potency entry in the assay on MCC-13, in the assay with MCC-26, in the assay on MKL-1, with UISO, in the assay with WaGa and in the assay on C33A was “inactive” each time. The Potency result in the assay on CAOV3, in the assay with CASKI, with Es-2, with HeLa, in the assay on Hek293T [4] and with JEG-3 was “inactive” in each case. Besides, the Potency result in the assay with OV90 is “inactive”.
Regarding `COc1cc(/C=C/C(N)=O)cc(OC)c1OC`, the max response in the assay with HaCat [1] is 2.61%. Besides, the result in the assay with NIH3T3 [2], with HEK293T [5] and in the assay with NIH3T3 [6] was inactive. Besides, the Potency entry in the assay on MCC-13, with MCC-26, in the assay on MKL-1, in the assay on MKL-2, with UISO and in the assay with WaGa was “inactive” each time. Besides, the Potency result in the assay on C33A, with CAOV3, in the assay on CASKI, in the assay with Es-2, with HeLa and in the assay on Hek293T [4] was “inactive” in each case. For the same compound, the Potency result with JEG-3 and with OV90 was “inactive” throughout.
For the compound `Nc1ccc(C(=O)N2CC3CC(CN(Cc4ccccc4)C3)C2)cc1`, the max response in the assay with HaCat [1] was 3.27%. For the same compound, the outcome with NIH3T3 [2], in the assay on HEK293T [5] and in the assay with NIH3T3 [6] was inactive. Besides, the Potency entry in the assay on MCC-13, in the assay on MCC-26, in the assay with MKL-1, in the assay on MKL-2, in the assay with UISO and in the assay with WaGa was “inactive” throughout. The Potency result in the assay with C33A, in the assay on CAOV3, with CASKI, in the assay on Es-2, in the assay with HeLa and with Hek293T [4] was “inactive” throughout. In addition, the Potency result in the assay with JEG-3 was “inactive”.
For the compound `CCOC(=O)c1cc(=O)c2c(OCC(COc3cccc4oc(C(=O)OCC)cc(=O)c34)OC(=O)[C@@H](N)CCCCN)cccc2o1`, the result with HaCat [1], in the assay with NIH3T3 [2], in the assay on HACAT [3] and in the assay with NIH3T3 [6] was inactive. Further, the Potency result with MCC-13, in the assay on MCC-26, in the assay on MKL-1, in the assay with UISO, in the assay with C33A and with CAOV3 was “inactive” throughout. Moreover, the Potency result in the assay with CASKI, in the assay on Es-2, in the assay on HeLa, in the assay on Hek293T [4], in the assay with JEG-3 and with OV90 was “inactive” in each case.
Take `Nc1cc(C(F)(F)F)ccc1S`: the compound was classed as inactive in the assay with HaCat [1], in the assay on NIH3T3 [2], in the assay on HACAT [3] and in the assay on NIH3T3 [6]. Also, the Potency in the assay with MKL-2 is 11.9 µM (active); in the assay with UISO, 13.3 µM (active). For the same compound, the Potency result in the assay on C33A, in the assay with CAOV3, in the assay with CASKI, in the assay with Es-2, in the assay on HeLa and in the assay on Hek293T [4] was “inactive” each time. In addition, the Potency result with JEG-3 and with OV90 was “inactive” throughout.
For `CCOCCn1c(C2CCN(CCc3ccc(C(C)(C)C(=O)O)cc3)CC2)nc2ccccc21`, the compound was classed as inactive in the assay with HaCat [1] and in the assay with HACAT [3]. The max response in the assay with NIH3T3 [2] was -0.532%. The Potency entry with MCC-13, in the assay on MCC-26, in the assay on MKL-1, in the assay on MKL-2, in the assay on UISO and with WaGa was “inactive” each time. For the same compound, the Potency result in the assay on C33A, with CASKI, in the assay with Es-2, in the assay on HeLa, with Hek293T [4] and in the assay on JEG-3 was “inactive” in each case. Also, the Potency entry in the assay on OV90 was “inactive”.
`O=C(O)C(=O)Nc1cccc(-c2nn[nH]n2)c1`: the max response in the assay on HaCat [1] is -5.35%. For the same compound, the call in the assay on NIH3T3 [2], in the assay on HEK293T [5] and in the assay with NIH3T3 [6] was inactive. Besides, the Potency entry in the assay on MCC-13, in the assay with MCC-26, with MKL-1, with MKL-2, in the assay on UISO and with WaGa was “inactive” in each case. The Potency result in the assay with C33A, in the assay with CAOV3, with CASKI, with Es-2, in the assay with HeLa and with Hek293T [4] was “inactive” in each case. The Potency entry in the assay with JEG-3 and in the assay with OV90 was “inactive” each time.
